{"source": "the supplement of paper PMC8728848", "binders": {"B1": {"name": "Erv46-EDTA (Saccharomyces cerevisiae), P39727 (protein)", "chain": "MKFLVNVALVFMVVYISYIYAAAPEHHHHHHDYDIPTTENLYFQGAMDSVVTRPQLVVDRDRHAKLELNMDVTFPSMPCDLVNLDIMDDSGEMQLDILDAGFTMSRLNSEGRPVGDATELHVGGNGDGTAPVNNDPNYCGPCYGAKDQSQNENLAQEEKVCCQDCDAVRSAYLEAGWAFFDGKNIEQCEREGYVSKINEHLNEGCRIKGSAQINRIQGNLHFAPGKPYQNAYGHFHDTSLYDKTSNLNFNHIINHLSFGKPIQSHSKLLGNDKRHGGAVVATSPLDGRQVFPDRNTHFHQFSYFAKIVPTRYEYLDNVVIETAQFSATFHSRPLAGGRDKDHPNTLHVRGGIPGMFVFFEMSPLKVINKEQ"}}, "test_in_all_cases": "glycan array binding signal (z-score within array); higher = stronger binding", "conditions_in_all_cases": "glycan notation: IUPAC condensed, linker removed", "key": {"[1]": {"biological_target": "Fuc(a1-2)Gal(b1-3)[Fuc(a1-4)]GlcNAc(b1-2)Man(a1-3)[Fuc(a1-2)Gal(b1-3)[Fuc(a1-4)]GlcNAc(b1-2)Man(a1-3)]Man(b1-4)GlcNAc(b1-4)GlcNAc", "method_in_brief": "(§1)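 From the Consortium for Functional Glycomics database, 3228 arrays were curated, keeping only those whose protein sequence was available. Binding is given as a within-array Z-score averaged across arrays sharing a protein sequence and across linkers. Negative Z-scores can be read as non-binding.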"}, "[2]": {"biological_target": "Fuc(a1-2)Gal(b1-4)Fuc(a1-3)]GlcNAc(b1-2)Man(a1-3)[Fuc(a1-2)Gal(b1-4)[Fuc(a1-3)]GlcNAc(b1-2)Man(a1-6)]Man(b1-4)GlcNAc(b1-4)GlcNAc", "method_in_brief": "as §1"}, "Fuc(a1-2)Gal(b1-4)GlcNAc": {"biological_target": "Fuc(a1-2)Gal(b1-4)GlcNAc", "method_in_brief": "as §1"}, "[3]": {"biological_target": "Fuc(a1-2)Gal(b1-4)[Fuc(a1-3)]GlcNAc(b1-2)[Fuc(a1-2)Gal(b1-4)[Fuc(a1-3)]GlcNAc(b1-4)]Man(a1-3)[Fuc(a1-2)Gal(b1-4)[Fuc(a1-3)]GlcNAc(b1-2)Man(a1-6)]Man(b1-4)GlcNAc(b1-4)GlcNAc", "method_in_brief": "as §1"}, "[4]": {"biological_target": "Fuc(a1-2)Gal(b1-4)[Fuc(a1-3)]GlcNAc(b1-3)Gal(b1-4)[Fuc(a1-3)]GlcNAc(b1-3)Gal(b1-4)[Fuc(a1-3)]GlcNAc", "method_in_brief": "as §1"}, "[5]": {"biological_target": "Fuc(a1-2)Gal6S(b1-4)Glc6S", "method_in_brief": "as §1"}, "[6]": {"biological_target": "Fuc(a1-2)[GalNAc(a1-3)]Gal", "method_in_brief": "as §1"}, "[7]": {"biological_target": "Fuc(a1-2)[GalNAc(a1-3)]Gal(b1-3)GalNAc(a1-3)[Fuc(a1-2)]Gal(b1-4)GlcNAc", "method_in_brief": "as §1"}, "[8]": {"biological_target": "Gal(a1-3)Gal(b1-4)GlcNAc(b1-2)Man", "method_in_brief": "as §1"}, "[9]": {"biological_target": "Gal(a1-3)Gal(b1-4)[Fuc(a1-3)]GlcNAc(b1-2)Man(a1-3)[Gal(a1-3)Gal(b1-4)[Fuc(a1-3)]GlcNAc(b1-2)Man(a1-6)]Man(b1-4)GlcNAc(b1-4)GlcNAc", "method_in_brief": "as §1"}, "Gal(a1-4)Gal(b1-4)Glc": {"biological_target": "Gal(a1-4)Gal(b1-4)Glc", "method_in_brief": "as §1"}, "[10]": {"biological_target": "Gal(b1-3)GlcNAc(a1-6)Gal(b1-4)GlcNAc", "method_in_brief": "as §1"}, "[11]": {"biological_target": "Gal(b1-3)GlcNAc(b1-3)Gal(b1-4)GlcNAc(b1-2)Man(a1-3)[Gal(b1-3)GlcNAc(b1-3)Gal(b1-4)GlcNAc(b1-2)Man(a1-6)]Man(b1-4)GlcNAc(b1-4)GlcNAc", "method_in_brief": "as §1"}, "[12]": {"biological_target": "Gal(b1-4)GlcNAc(b1-2)Man(a1-6)[Man(a1-3)]Man(b1-4)GlcNAc(b1-4)GlcNAc", "method_in_brief": "as §1"}, "[13]": {"biological_target": "Gal(b1-4)GlcNAc(b1-3)Gal(b1-4)GlcNAc(b1-2)Man(a1-3)[Gal(b1-4)GlcNAc(b1-3)Gal(b1-4)GlcNAc(b1-2)Man(a1-6)]Man(b1-4)GlcNAc(b1-4)GlcNAc", "method_in_brief": "as §1"}, "[14]": {"biological_target": "Gal(b1-4)GlcNAc(b1-3)Gal(b1-4)GlcNAc(b1-2)[Gal(b1-4)GlcNAc(b1-3)Gal(b1-4)GlcNAc(b1-6)]Man(a1-6)[Gal(b1-4)GlcNAc(b1-3)Gal(b1-4)GlcNAc(b1-2)Man(a1-3)]Man(b1-4)GlcNAc(b1-4)GlcNAc", "method_in_brief": "as §1"}, "[15]": {"biological_target": "Gal(b1-4)GlcNAc(b1-3)Gal(b1-4)GlcNAc(b1-2)[Gal(b1-4)GlcNAc(b1-3)Gal(b1-4)GlcNAc(b1-6)]Man(a1-6)[Gal(b1-4)GlcNAc(b1-3)Gal(b1-4)GlcNAc(b1-2)Man(a1-3)]Man(b1-4)GlcNAc(b1-4)[Fuc(a1-6)]GlcNAc", "method_in_brief": "as §1"}, "[16]": {"biological_target": "Gal(b1-4)GlcNAc(b1-3)Gal(b1-4)GlcNAc(b1-3)Gal(b1-4)GlcNAc", "method_in_brief": "as §1"}, "[17]": {"biological_target": "Gal(b1-4)GlcNAc(b1-3)Gal(b1-4)GlcNAc(b1-3)Gal(b1-4)GlcNAc(b1-2)Man(a1-3)[Gal(b1-4)GlcNAc(b1-3)Gal(b1-4)GlcNAc(b1-3)Gal(b1-4)GlcNAc(b1-2)Man(a1-6)]Man(b1-4)GlcNAc(b1-4)GlcNAc", "method_in_brief": "as §1"}, "[18]": {"biological_target": "Gal(b1-4)GlcNAc(b1-3)Gal(b1-4)GlcNAc(b1-3)Gal(b1-4)GlcNAc(b1-3)Gal(b1-4)GlcNAc(b1-3)Gal(b1-4)GlcNAc(b1-2)Man(a1-3)[Gal(b1-4)GlcNAc(b1-3)Gal(b1-4)GlcNAc(b1-3)Gal(b1-4)GlcNAc(b1-3)Gal(b1-4)GlcNAc(b1-3)Gal(b1-4)GlcNAc(b1-2)Man(a1-6)]Man(b1-4)GlcNAc(b1-4)[Fuc(a1-6)]GlcNAc", "method_in_brief": "as §1"}, "[19]": {"biological_target": "Gal(b1-4)GlcNAc(b1-3)Gal(b1-4)GlcNAc(b1-3)GalNAc", "method_in_brief": "as §1"}, "[20]": {"biological_target": "Gal(b1-4)GlcNAc(b1-3)[Fuc(a1-3)GlcNAc(b1-6)]Gal(b1-4)Glc", "method_in_brief": "as §1"}, "Gal(b1-6)Gal": {"biological_target": "Gal(b1-6)Gal", "method_in_brief": "as §1"}, "[21]": {"biological_target": "Gal3S(b1-4)[Fuc(a1-3)]Glc6S", "method_in_brief": "as §1"}, "Gal6S(b1-3)GlcNAc": {"biological_target": "Gal6S(b1-3)GlcNAc", "method_in_brief": "as §1"}}, "note": "The full list was thinned out, with the strongest signals kept by preference."}
{"binder": "B1", "values": [{"measurement": "glycan array binding signal (z-score)", "setting": "[1]", "value": 0.467}, {"measurement": "glycan array binding signal (z-score)", "setting": "[2]", "value": 3.11}, {"measurement": "glycan array binding signal (z-score)", "setting": "Fuc(a1-2)Gal(b1-4)GlcNAc", "value": -0.508}, {"measurement": "glycan array binding signal (z-score)", "setting": "[3]", "value": 2.34}, {"measurement": "glycan array binding signal (z-score)", "setting": "[4]", "value": -0.775}, {"measurement": "glycan array binding signal (z-score)", "setting": "[5]", "value": 0.075}, {"measurement": "glycan array binding signal (z-score)", "setting": "[6]", "value": -0.619}, {"measurement": "glycan array binding signal (z-score)", "setting": "[7]", "value": -0.454}, {"measurement": "glycan array binding signal (z-score)", "setting": "[8]", "value": 0.805}, {"measurement": "glycan array binding signal (z-score)", "setting": "[9]", "value": 2.74}, {"measurement": "glycan array binding signal (z-score)", "setting": "Gal(a1-4)Gal(b1-4)Glc", "value": 0.54}, {"measurement": "glycan array binding signal (z-score)", "setting": "[10]", "value": -0.279}, {"measurement": "glycan array binding signal (z-score)", "setting": "[11]", "value": 0.126}, {"measurement": "glycan array binding signal (z-score)", "setting": "[12]", "value": -0.001}, {"measurement": "glycan array binding signal (z-score)", "setting": "[13]", "value": 4.93}, {"measurement": "glycan array binding signal (z-score)", "setting": "[14]", "value": 2.71}, {"measurement": "glycan array binding signal (z-score)", "setting": "[15]", "value": 2.65}, {"measurement": "glycan array binding signal (z-score)", "setting": "[16]", "value": 0.66}, {"measurement": "glycan array binding signal (z-score)", "setting": "[17]", "value": 3.36}, {"measurement": "glycan array binding signal (z-score)", "setting": "[18]", "value": 1.81}, {"measurement": "glycan array binding signal (z-score)", "setting": "[19]", "value": 2.4}, {"measurement": "glycan array binding signal (z-score)", "setting": "[20]", "value": -0.11}, {"measurement": "glycan array binding signal (z-score)", "setting": "Gal(b1-6)Gal", "value": -0.241}, {"measurement": "glycan array binding signal (z-score)", "setting": "[21]", "value": 0.233}, {"measurement": "glycan array binding signal (z-score)", "setting": "Gal6S(b1-3)GlcNAc", "value": -0.805}]}
